Results published in PubChem BioAssay (NCI).
Compounds without any hit were thinned out: in the full panel of roughly 83,000, 20% have a hit.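 Results are percent growth after 48 hours of single-concentration exposure. 100 means growth as in untreated cells, lower positive values show inhibition; negative values down to -100 show cell death.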 Activity calls are given as the source filed them. How the source made its calls: active means growth percent below 10; inactive means the rest.

The compounds below were run on HCC-2998 colon (assay: NCI-60 one-dose screen, 48 h (100 = growth as untreated, 0 = no growth, -100 = all killed)). Settings: 10 µM unless noted.

| SMILES | growth |
| --- | --- |
| COc1cccc(/C=C2\COc3ccc(-c4ccccc4)cc3C2=O)c1 | 19.4% (inactive) |
| O=C1Nc2ccccc2/C1=C\c1cccc(/C=C2/C(=O)Nc3ccccc32)n1 | -84.1% (active) |
| COc1ccc(C(=O)c2cc3c(N)c(C(=O)Nc4ccc(Br)cc4)sc3nc2C)cc1 | 94.7% (inactive) |
| O=S(=O)(O)c1cc(O)c2c(N=Nc3ccc(Nc4ccccc4)c4c(S(=O)(=O)O)cccc34)cc(S(=O)(=O)O)cc2c1 | 102% (inactive) |
| NC(=S)N/N=C(\c1ccc(Cl)cc1)C1CC1 | 102% (inactive) |
| CCNNC(=O)[C@@H]1[C@H](c2cc(OC)c(OC)c(OC)c2)c2cc3c(cc2[C@H](O)[C@H]1CO)OCO3 | 6.02% (active) |
| COc1cc2nc(-c3ccc(C(F)(F)F)cc3)cc(OCCN3CCCC3)c2cc1OC | 82% (inactive) |
| Clc1ccc2c(c1)c(-c1ccccc1)nc1nncn12 | 113% (inactive) |
| O=S(=O)(c1ccc(N/N=C\c2ccccc2)cc1)c1ccc(N/N=C/c2ccccc2)cc1 | 66.4% (inactive) |
| CN1C(=O)N(C)[C@H]2NC(NN)=N[C@H]21 | 102% (inactive) |
| COc1ccc(C(O)c2cc3c(N)c(C(=O)Nc4ccccc4)sc3nc2C)cc1 (centres undefined) | 9.2% (active) |
| COc1cc(C2CC(c3cccc(Nc4ccncc4)c3)=NN2c2cc(Cl)cc(Cl)c2)cc(OC)c1OC (centres undefined) | -60.4% (active) |
| Cc1cccc(Oc2ccc(Nc3ncnc4ccc(NC(=O)CN(C)C)cc34)cc2Cl)c1 | 13.3% (inactive) |
| O=C(CN1CCOCC1)Nc1ccc2ncnc(Nc3ccc(Oc4cccc(F)c4)c(Cl)c3)c2c1 | 101% (inactive) |
